# Compound activity: PubChem BioAssay, Johns Hopkins Ion Channel Center
# KCNQ2 inh = inhibitors of rat KCNQ2 potassium channel; O88943; CHO-K1 KCNQ2, FluxOR thallium flux, 20 min; stronger effect = lower value; B-score at 10 µM; actives 1.1% (n = 310,000); AID 2156;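 active = fluorescence ratio B-score at most minus 3 library SDs, with starting brightness B-score within 2 library SDs, cut at about -5.5 in these data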
# Target sequence (O88943 whole entry, looked up): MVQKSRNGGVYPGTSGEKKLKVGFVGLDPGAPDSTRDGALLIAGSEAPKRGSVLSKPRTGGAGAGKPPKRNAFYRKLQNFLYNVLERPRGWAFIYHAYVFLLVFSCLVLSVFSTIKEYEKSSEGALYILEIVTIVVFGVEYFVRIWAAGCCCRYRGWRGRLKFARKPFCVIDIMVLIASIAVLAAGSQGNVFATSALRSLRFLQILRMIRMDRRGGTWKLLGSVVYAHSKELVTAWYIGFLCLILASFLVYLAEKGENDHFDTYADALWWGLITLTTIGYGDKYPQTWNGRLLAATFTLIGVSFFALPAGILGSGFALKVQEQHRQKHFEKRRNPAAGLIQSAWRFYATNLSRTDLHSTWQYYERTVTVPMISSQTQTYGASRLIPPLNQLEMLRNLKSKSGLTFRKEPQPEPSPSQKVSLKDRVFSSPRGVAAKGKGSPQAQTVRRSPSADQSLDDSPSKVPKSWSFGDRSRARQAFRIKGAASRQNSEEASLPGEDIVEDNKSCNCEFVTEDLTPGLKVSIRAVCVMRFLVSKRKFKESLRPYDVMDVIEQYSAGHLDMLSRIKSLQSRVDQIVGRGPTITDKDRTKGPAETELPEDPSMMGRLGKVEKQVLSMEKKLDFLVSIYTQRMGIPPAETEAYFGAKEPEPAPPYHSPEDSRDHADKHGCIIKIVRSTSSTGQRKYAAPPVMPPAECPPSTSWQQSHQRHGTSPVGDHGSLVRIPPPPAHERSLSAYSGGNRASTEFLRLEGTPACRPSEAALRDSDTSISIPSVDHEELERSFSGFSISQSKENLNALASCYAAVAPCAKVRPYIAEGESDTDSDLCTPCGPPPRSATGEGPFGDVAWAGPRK
# KCNQ2 enhance = enhances the rat KCNQ2 potassium channel; CHO-K1 KCNQ2, FluxOR thallium flux fluorescence; stronger effect = higher value; actives 0.54% (n = 310,000); B-score at 10 µM;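 active = fluorescence ratio B-score at least 3 SD of library B-scores, with initial fluorescence B-score within 3 of them, cut at about 5.3 in these data; same plate scores as AID 2156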;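 also: B-score of peak minus minimum over baseline fluorescence ratio after K+ and Tl+ stimulus; positive B-score means potentiation of KCNQ2 with more thallium influx and brighter signal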
# Numbers stand for hits; - = inactive; . = not tested or not shown. A selection: hits, their analogues and other compounds. The true share with any hit is near 1.6%.
SMILES,KCNQ2 inh,KCNQ2 enhance
O=C(Nc1ccc(Br)cc1)/C(=C/c1cccc([N+](=O)[O-])c1)NC(=O)C1CCCCC1,-7.7,-
CCCCn1c(N)c(C(=S)NC(=O)CC(C)(C)C)c(=O)n(C)c1=O,-,6.9
O=C1OCCC1Sc1nnc(-c2ccc(F)cc2)n1Cc1ccccc1 (stereo unspecified),-,-
Cc1nn(C(=O)CNC(=O)c2ccccc2)c(C)c1C,-,8.95
Cc1ccc(C(=O)Nn2c(C)nc3ccccc3c2=O)cc1C,-,-
COc1ccc(OCCNC(=S)Nc2cccc3ccccc23)cc1,-6.2,-
CCOC(=O)N1CCN(C(=O)c2nn(C)c3c2CSc2ccccc2-3)CC1,-,-
CCc1ccc2c(c1)C1(NN=C(c3cccc4ccccc34)S1)C(=O)N2 (stereo unspecified),-14.4,-
O=C(Nc1nccs1)c1ncc(Cl)c(Cl)c1Cl,-,.
COc1cc(-c2nc(-c3ccc4c(c3)-c3ccccc3S4(=O)=O)c(-c3ccccc3)[nH]2)cc(OC)c1OC,-7,-
CCOC(=O)c1ccc(N2CCN(c3ccc(F)cc3)CC2)c(NC(=O)Nc2cccc(OC)c2)c1,-,.
C=CCC(C(=O)OC)(C(=O)OC)c1ccccc1[N+](=O)[O-],-,.
Cc1cc(C)n(C(=O)/C=C/c2cccs2)n1,-,.
N#C/C(=N\Nc1cccc2ccccc12)c1nnc2n1CCCCC2,-,.
COc1ccc(Nc2cc(C(=O)N3CCc4ccccc4C3)c3ccccc3n2)c(OC)c1,-8,-
CSc1ccccc1OCc1cc(C(=O)N2CCN3CCCC3C2)no1 (stereo unspecified),-,.
CCNc1nc(NC(C)C)nc(N(C#N)C(C)C(=O)N(CC)CC)n1 (stereo unspecified),-,-
CC(NCc1ccc(OCc2ccc(Cl)cc2)cc1)C(O)c1ccccc1 (stereo unspecified),-,.
N#Cc1c(-c2ccccc2)cc(-c2ccccc2)nc1SCCC(=O)O,-,-
COc1ccc(N2CCN(C(=O)c3cc(=O)c4cc(C)c(C)cc4o3)CC2)cc1,-,.
CC(C)c1ccc(OCC(=O)N(c2ccccn2)C2CCCCC2)cc1,-,.
Cc1onc(-c2ccc(Cl)cc2)c1-c1ccnc(SCC(=O)Nc2ccc(C(C)C)cc2)n1,-5.6,-
CCC/C=C(\CCC)C(NC(=O)c1ccc(C(=O)OC)cc1)c1ccc(C(=O)OC)cc1 (stereo unspecified),-7.2,-
C/C(=N\NC(=O)c1nnn(-c2nonc2N)c1CN1CCCCC1)c1ccccc1O,-,.
N/C(=N\OC(=O)CCC1CCCCC1)c1ccc([N+](=O)[O-])cc1,-,-
SMILES,KCNQ2 inh,KCNQ2 enhance
CCC1CCCCN1CCCNC(=O)Cn1ncn2nc(-c3ccc(OC)cc3)cc2c1=O (stereo unspecified),-,.
CCOC(=O)c1ccc(N2CCN(c3ccccc3F)CC2)c(NC(=O)Nc2ccccc2)c1,-6.34,-
Cc1ccc2c(c1)cc(CN(Cc1ccco1)C(=O)N1CCOCC1)c1nnnn12,-8.8,-
Cc1ccc(S(=O)(=O)N[C@@H](CC(C)C)C(=O)N2CCC(C(=O)N[C@H](C(=O)O)C(C)C)CC2)cc1,-,.
COC(=O)c1cc(OC)c(OC)cc1NC(=O)c1cc(-c2ccccc2)nc2ccccc12,-,.
Cc1ccnc(NC(=O)C2CCCN(S(=O)(=O)c3ccc4[nH]c(=O)ccc4c3)C2)c1 (stereo unspecified),-,.
CN(C)CCNc1nc(-c2ccco2)c2c(c1C#N)CC(C)(C)OC2,-,.
O=C(CN(Cc1ccco1)C(=O)c1ccc(Cl)cc1)Nc1c(Cl)cc(Cl)cc1Cl,-,.
COc1ccc(NC(=O)[C@H](C)NC(=O)C2CCN(S(=O)(=O)c3ccc(C)cc3)CC2)cc1OC,-,-
CCc1nnc(NS(=O)(=O)c2ccc(N=Cc3c(C)[nH]n(-c4ccc(Cl)cc4)c3=O)cc2)s1,-,-
CC(C)CC(COCc1cccc(C(F)(F)F)c1)N1CCN(C(=O)c2cccc(C(F)(F)F)c2)CCC1=O (stereo unspecified),-,.
Cc1cc(NC(=O)C2CCN(C(=O)c3ccco3)CC2)ccc1Br,-,-
COc1ccccc1NC(=O)c1ccc(COc2ccccc2OC)o1,-,.
Cc1oc(-c2ccc(Cl)cc2)nc1CN1CCC(C(=O)NCCCN2CCOCC2)CC1,-,-
C/C(CC(C)C)=N\NS(=O)(=O)c1ccc(C)c([N+](=O)[O-])c1,-,.
CC1CCCN(C(C(=O)Nc2ccc3c(c2)OCO3)c2ccccc2)C1 (stereo unspecified),-5.74,-
O=C(Nc1c2c(nn1-c1ccc(F)cc1)CS(=O)(=O)C2)c1ccc(S(=O)(=O)N2CCOCC2)cc1,-,.
Cc1nn2c(N3CCN(C(=O)c4ccco4)CC3)cc(C(C)(C)C)nc2c1-c1ccccc1,-6.5,-
COc1ccccc1OCC(=O)N(Cc1nc(-c2ccc(Cl)cc2)no1)C(C)C,-,.
CCc1ccc(OCC(=O)NNC(=S)NC(=O)C2CCCCC2)c(Br)c1,-,.
Cc1ncc(C[n+]2csc(CCOC(=O)CC34CC5CC(CC(C5)C3)C4)c2C)c(N)n1,-,.
CC(C)(C)N(Cc1ccccc1)C(=O)COc1cccnc1[N+](=O)[O-],-,.
O=C(Nc1ccc(F)cc1)C1CCN(S(=O)(=O)c2cccs2)CC1,-,-
COc1ccc(NC(=S)N(CCCN2CCOCC2)Cc2ccco2)cc1,-,.
CCOc1ccccc1C(=O)NC(C)c1ccc2c(c1)OCO2 (stereo unspecified),-,-
SMILES,KCNQ2 inh,KCNQ2 enhance
O=S(=O)(c1ccc(S(=O)(=O)N2CCC(O)CC2)cc1)N1CCCC1,-,-
COC(=O)c1c(C(=O)OC)c(-c2ccc(C(C)(C)C)cc2)n2c1CS(=O)C2 (stereo unspecified),-8,-
CC(C)N(C(=O)COc1ccc(Br)cc1Cl)C(C)C,-5.7,-
Cc1ccccc1CC(=O)NC1CCCc2ccccc21 (stereo unspecified),-,.
Cc1cc(OCc2cc(C(=O)N(C)CCOc3ccccc3)no2)cc(C)c1Cl,-5.66,-
COc1ccc(C(CNC(=O)CSc2ccc(Br)cc2)N2CCOCC2)cc1 (stereo unspecified),-,-
CCN1CCSc2ccc(C(=O)NCc3ccccc3Br)cc21,-6.14,-
Nc1nc2c(Cl)ccc(Cl)c2s1,-,6.02
C/C(=N/NC(=O)c1cccc(N2CCCC2=O)c1)c1ccncc1,-,-
O=C(Cn1c(=O)n(Cc2ccco2)c(=O)c2c3c(sc21)CCCCC3)Nc1ccccc1,-,.
Cc1cc([N+](=O)[O-])ccc1NC(=O)CN1C2CCC1CC(NC(=O)NC13CC4CC(CC(C4)C1)C3)C2 (stereo unspecified),-,-
Cc1ccccc1Cn1ccc(-c2ccc3c(c2)OCO3)n1,-6.7,-
O=C(NC1CC1)C1CCN(C2CCN(C(=O)c3c(F)cccc3Cl)CC2)CC1,-,.
COc1ccc(S(=O)(=O)N2CCCC(C(=O)N3CCN(C)CC3)C2)cc1Cl (stereo unspecified),-,.
CCOC(=O)c1c(C=O)c(C)n(Cc2ccccc2Cl)c1C,-5.82,-
CC1(C)CC(=O)C(C(C2=C(O)CC(C)(C)CC2=O)c2ccc(Br)s2)C(=O)C1 (stereo unspecified),-,.
Cc1ccc(C(=O)N/C(=C\c2cn(C)c3ccccc23)C(=O)N2CCOCC2)cc1,-6.3,-
CC1(C)CC(=O)C2=C(C1)OC1=C(C2)C(=O)CC(C)(C)C1,-6,-
CCC(=O)c1ccccc1OCCCCn1cncn1,-,-
Cc1ccc(C)n1-n1cnc2sc3c(c2c1=O)CCCCC3,-7.47,-
Cc1ccc(C(=O)Nc2cc(C(F)(F)F)ccc2N2CCCCC2)cc1[N+](=O)[O-],-7.2,-
CC1(C)CC(C(CCN(Cc2ccccc2)C(=O)c2ccco2)c2ccc(F)cc2)CCO1 (stereo unspecified),-,.
O=C(Nc1cc(C(F)(F)F)ccc1N1CCOCC1)C1Cc2ccccc2CN1C(=O)c1ccco1 (stereo unspecified),-6.5,-
CCOC(=O)N1CCC(NC(=O)CSCc2cnn(-c3ccccc3)c2-n2cccc2)CC1,-,-
CC(=O)NS(=O)(=O)c1ccc2sc(C)nc2c1,-,.
Cc1csc(SCC(=O)NCCc2ccc(Cl)cc2Cl)n1,-,.
Cc1nnc(Sc2cc(NCCO)c([N+](=O)[O-])c3nonc23)s1,-7.52,-
